Test systems include T-47D breast; BT-549 breast; MDA-MB-435 melanoma; SW-620 colon; MCF7 breast; HCT-116 colon; HCC-2998 colon; KM12 colon.
Assay in all cases: NCI-60 one-dose screen, 48 h (100 = growth as untreated, 0 = no growth, -100 = all killed)
Common to all, as to settings: 10 µM unless noted

About 83,000 compounds went through this panel and 20% of them were active in at least one assay; those are over-represented in the sample as a whole.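 Method: cells in 96-well plates; compound added at one concentration; 48 h incubation; percent growth measured; values under 10 scored active.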 Values without a mark were called inactive. The source made the active and inactive calls.

`Cc1cccc(/C=C2\CN(C(=O)OC(C)(C)C)C/C(=C\c3cccc(C)c3)C2=O)c1`: the growth was 87.8% with T-47D breast; 105% in the assay on BT-549 breast; 93.1% with MDA-MB-435 melanoma; 7.71% (active) in the assay on SW-620 colon; 23.2% with MCF7 breast; 11.2% in the assay on HCT-116 colon. Also, the growth was 103% with HCC-2998 colon and 74.1% with KM12 colon.
Regarding `OCCn1cc(-c2nc(-c3c[nH]c4ncccc34)cs2)c2cc(F)ccc21`, the growth with T-47D breast is 35.2%; in the assay on BT-549 breast, 68.7%; in the assay with MDA-MB-435 melanoma, 5.03% (active); with SW-620 colon it was 57.9%; in the assay with MCF7 breast, 48.1%; in the assay on HCT-116 colon it was 62.4%. Moreover, the growth is 65.3% in the assay on HCC-2998 colon and 28.4% in the assay on KM12 colon.
Take `Nc1cnc(C(=O)NNc2nc3cc(F)ccc3n3cccc23)cn1`: the growth was 35.5% in the assay on T-47D breast; 52.9% with BT-549 breast; 38.9% in the assay with MDA-MB-435 melanoma; 36% in the assay on SW-620 colon; 16.6% in the assay on MCF7 breast; 36% with HCT-116 colon. The growth was 48.4% in the assay on HCC-2998 colon and 24.7% in the assay with KM12 colon.
For the compound `O=C1C(Cl)=C(NCCCCCCNC2=C(Cl)C(=O)c3ccccc3C2=O)C(=O)c2ccccc21`, the growth was 90.7% in the assay with T-47D breast; 91.2% with BT-549 breast; 79.4% in the assay on MDA-MB-435 melanoma; 73.3% in the assay with SW-620 colon; 81.6% in the assay with MCF7 breast; 88% in the assay with HCT-116 colon. Further, the growth in the assay on HCC-2998 colon is 103%; with KM12 colon it was 98.1%.
Turning to `Nc1c(C(=O)Nc2ccncc2)sc2nc3c(cc12)C(O)CCC3` (configuration not stated), the growth in the assay with T-47D breast was 74.3%; with BT-549 breast it was 113%; in the assay with MDA-MB-435 melanoma it was 101%; in the assay with SW-620 colon, 99.7%; with MCF7 breast it was 93.8%; in the assay on HCT-116 colon, 83.4%. The results for the growth in the assay on HCC-2998 colon and in the assay with KM12 colon were 96.7% and 109%, respectively.
Regarding `CCOC(=O)[C@@H]1CSC(CC)=C(C(=O)O)N1`, the growth is 87.3% in the assay with T-47D breast; 101% in the assay on BT-549 breast; 109% in the assay with MDA-MB-435 melanoma; 105% in the assay on SW-620 colon; 108% in the assay with MCF7 breast; 94.1% with HCT-116 colon. Moreover, the results for the growth in the assay with HCC-2998 colon and in the assay with KM12 colon were 111% and 114%, respectively.
On to `COc1cc(-c2csc(NC(=O)c3ccc(N4CCOCC4)c(C(F)(F)F)c3)n2)cc(OC)c1OC`, for which the growth with T-47D breast was -5.81% (active); in the assay on BT-549 breast it was -7.47% (active); with MDA-MB-435 melanoma, 35.1%; in the assay with SW-620 colon, 48.9%; in the assay on MCF7 breast it was 19.2%; with HCT-116 colon it was 16%. Further, the values for the growth in the assay with HCC-2998 colon and in the assay with KM12 colon were 60.2% and 16.9%, respectively.
As to `O=C1NC(=O)C(Cc2ccc(OCc3ccc(-c4ccc(Cl)cc4Cl)cc3)cc2)S1` (configuration not stated), the growth is 16.1% with T-47D breast; 37.9% in the assay with BT-549 breast; 24.5% with MDA-MB-435 melanoma; 67.9% with SW-620 colon; 28.5% in the assay on MCF7 breast; 38.6% with HCT-116 colon. Moreover, the growth in the assay with HCC-2998 colon was 60.8%; in the assay with KM12 colon, 47.7%.
With `NC(Cc1ccc(O)c([N+](=O)[O-])c1)C(=O)O` (configuration not stated), the growth was 103% in the assay with T-47D breast; 96.9% in the assay on BT-549 breast; 112% in the assay on MDA-MB-435 melanoma; 104% in the assay on SW-620 colon; 98% with MCF7 breast; 98.5% with HCT-116 colon. Moreover, the figures for the growth with HCC-2998 colon and in the assay on KM12 colon were 99.6% and 103%, respectively.
As to `C=C(C)[C@@H]1CC[C@]2(C(=O)O)CC[C@]3(C)[C@H](CC[C@@H]4[C@@]5(C)CCC(NC(=O)c6cccc(OC(C)=O)c6OC(C)=O)C(C)(C)[C@@H]5CC[C@]43C)[C@@H]12` (some centres not stated), the growth is 20.9% in the assay with T-47D breast; 16.5% with BT-549 breast; -56.4% (active) with MDA-MB-435 melanoma; 2.79% (active) in the assay on SW-620 colon; 4.17% (active) in the assay with MCF7 breast; -38.6% (active) with HCT-116 colon. The figures for the growth with HCC-2998 colon and in the assay with KM12 colon were 12% and 12.1%, respectively.
In the case of `COc1ccc(C(=O)c2cc3c(N)c(C(=O)Nc4ccc(C)cc4)sc3nc2C)cc1`, the growth with T-47D breast is 46.6%; in the assay with BT-549 breast, 46.5%; in the assay on MDA-MB-435 melanoma, -42.9% (active); with SW-620 colon, 28.3%; with MCF7 breast, 18.8%; in the assay with HCT-116 colon, 16.2%. The growth was 13.9% in the assay on HCC-2998 colon and 15.5% with KM12 colon.
Regarding `Cc1ccc(/C=C2\COc3ccc(O)cc3C2=O)cc1`, the growth with T-47D breast was 88.9%; with BT-549 breast, 79.1%; with MDA-MB-435 melanoma, 75.8%; in the assay on SW-620 colon it was 47.9%; in the assay with MCF7 breast it was 12.8%; in the assay with HCT-116 colon, 59.5%. The growth was 112% in the assay with HCC-2998 colon and 46.6% in the assay on KM12 colon.
For `C=CCOC(=O)Nc1cccn([C@H](Cc2ccccc2)C(=O)NCCC(C)C)c1=O`, the growth was 93.8% in the assay with T-47D breast; 132% in the assay on BT-549 breast; 108% in the assay on MDA-MB-435 melanoma; 109% in the assay on SW-620 colon; 92.8% with MCF7 breast; 109% in the assay with HCT-116 colon. The growth was 105% with HCC-2998 colon and 110% in the assay with KM12 colon.
Take `Cn1cc(-c2nonc2-c2cn(C)c3ccccc23)c2ccccc21`: the growth in the assay on T-47D breast was 33.4%; in the assay with BT-549 breast, 31.1%; in the assay on MDA-MB-435 melanoma, -34.3% (active); in the assay on SW-620 colon it was 24.5%; in the assay with MCF7 breast, 19.4%; in the assay with HCT-116 colon, 11.6%. Moreover, the growth is 51.2% with HCC-2998 colon and 27.4% in the assay with KM12 colon.

Values taken from PubChem BioAssay (NCI).
